# Reference: PubChem BioAssay (NCATS)
# Inconclusive results are not listed. A call without a number means that no potency is given here. A number with no mark means an inactive call. Active and inactive are the calls of the source. Calls follow the shape of the dose curve; as a rule, active = well fitted curve in the direction sought with a large enough effect; inconclusive = small, poorly fitted or top-dose-only effect, or another doubt; inactive = no such curve, though single readings can be large; an effect the other way counts as inactive or inconclusive.
# Experiments:
# [1] = biological target: Rap guanine nucleotide exchange factor 3 (Homo sapiens) (UniProt O95398); assay: Confirmatory qHTS for agonist of cAMP-regulated guanine nucleotide exchange factor 3 (EPAC1) (AID 1645881); settings: EPAC1 Rap1B BODIPY-GDP exchange fluorescence; series mostly up to 154 µM;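 also: EPAC1 catalysed release of BODIPY-GDP from Rap1B seen as fluorescence loss; nearly all actives have a fitted effect of over 75% in size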
# [2] = biological target: Rap guanine nucleotide exchange factor 4 (Homo sapiens) (UniProt Q8WZA2); assay: Confirmatory qHTS for agonist of cAMP-regulated guanine nucleotide exchange factor 4 (EPAC2) (AID 1645884); settings: EPAC2 GEF activity, Rap1B-BODIPY-GDP fluorescence; series mostly up to 154 µM;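 also: nucleotide exchange releases bodipy-GDP from Rap1 and this lowers its fluorescence; nearly all actives have a fitted effect of over 65% in size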
# [3] = biological target: Rap guanine nucleotide exchange factor 4 (Homo sapiens) (UniProt Q8WZA2); assay: Confirmatory qHTS for antagonist of cAMP-regulated guanine nucleotide exchange factor 4 (EPAC2) (AID 1645885); settings: EPAC2 Rap1B-BODIPY-GDP exchange fluorescence, biochemical; series mostly up to 12.7 µM; also: nearly all actives have a fitted effect of over 25% in size; also: potency is read from the fitted curve at half-maximal effect
# [4] = biological target: Rap guanine nucleotide exchange factor 3 (Homo sapiens) (UniProt O95398); assay: Counterscreen qHTS for antagonist of cAMP-regulated guanine nucleotide exchange factor 3 (EPAC1) (AID 1645888); settings: Rap1B-BODIPY-GDP nucleotide exchange, fluorescence; series mostly up to 154 µM;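 also: fluorescence loss as bound BODIPY-GDP is released from Rap1B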
# How it was run: (§1)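 Rap1B-BODIPY-GDP 250 nM + GDP 50 uM; cpds 7-pt, final 9.74 nM–152 uM (activator mode) or from 7.32 nM upwards (inhibitor mode); RT; FI 480/540 nm at 5 and 30 min, then ± cAMP, reread.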
# [5] = biological target: Rap guanine nucleotide exchange factor 3 (Homo sapiens) (UniProt O95398); assay: Counterscreen qHTS for agonist of cAMP-regulated guanine nucleotide exchange factor 3 (EPAC1) (AID 1645889); settings: EPAC1 Rap1B-BODIPY-GDP exchange, fluorescence; series mostly up to 154 µM; also: nearly all actives have a fitted effect of over 40% in size; also: potency is read from the fitted curve at half-maximal effect
# How it was run: as §1
# Chain of Rap guanine nucleotide exchange factor 4 (Homo sapiens) (Q8WZA2 whole entry, looked up): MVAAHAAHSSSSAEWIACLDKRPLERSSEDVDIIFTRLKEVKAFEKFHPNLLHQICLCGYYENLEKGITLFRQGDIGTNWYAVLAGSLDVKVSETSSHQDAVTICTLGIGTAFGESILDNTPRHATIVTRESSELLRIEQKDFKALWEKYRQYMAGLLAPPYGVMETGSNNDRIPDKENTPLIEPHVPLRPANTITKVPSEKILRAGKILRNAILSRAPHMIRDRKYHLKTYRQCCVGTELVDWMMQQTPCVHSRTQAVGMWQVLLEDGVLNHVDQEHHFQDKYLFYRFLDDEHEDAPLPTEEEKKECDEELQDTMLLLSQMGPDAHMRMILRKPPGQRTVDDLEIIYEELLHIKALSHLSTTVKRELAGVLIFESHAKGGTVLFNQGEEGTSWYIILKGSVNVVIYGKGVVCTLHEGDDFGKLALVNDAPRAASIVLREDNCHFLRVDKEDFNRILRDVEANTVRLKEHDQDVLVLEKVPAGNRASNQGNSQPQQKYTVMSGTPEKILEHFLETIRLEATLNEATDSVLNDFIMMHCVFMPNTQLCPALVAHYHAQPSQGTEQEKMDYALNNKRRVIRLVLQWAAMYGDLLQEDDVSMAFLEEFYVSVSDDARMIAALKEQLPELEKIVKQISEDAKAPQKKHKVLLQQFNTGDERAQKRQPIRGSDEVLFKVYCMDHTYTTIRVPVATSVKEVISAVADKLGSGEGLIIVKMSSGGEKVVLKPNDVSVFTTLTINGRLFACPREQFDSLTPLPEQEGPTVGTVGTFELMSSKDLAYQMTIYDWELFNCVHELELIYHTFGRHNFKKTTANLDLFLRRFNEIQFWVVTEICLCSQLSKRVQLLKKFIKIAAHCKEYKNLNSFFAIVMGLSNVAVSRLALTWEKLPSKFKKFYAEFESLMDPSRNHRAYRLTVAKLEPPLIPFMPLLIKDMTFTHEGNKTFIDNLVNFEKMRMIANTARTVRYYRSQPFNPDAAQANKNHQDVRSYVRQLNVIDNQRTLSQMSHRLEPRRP
# Chain of Rap guanine nucleotide exchange factor 3 (Homo sapiens) (O95398 whole entry, looked up): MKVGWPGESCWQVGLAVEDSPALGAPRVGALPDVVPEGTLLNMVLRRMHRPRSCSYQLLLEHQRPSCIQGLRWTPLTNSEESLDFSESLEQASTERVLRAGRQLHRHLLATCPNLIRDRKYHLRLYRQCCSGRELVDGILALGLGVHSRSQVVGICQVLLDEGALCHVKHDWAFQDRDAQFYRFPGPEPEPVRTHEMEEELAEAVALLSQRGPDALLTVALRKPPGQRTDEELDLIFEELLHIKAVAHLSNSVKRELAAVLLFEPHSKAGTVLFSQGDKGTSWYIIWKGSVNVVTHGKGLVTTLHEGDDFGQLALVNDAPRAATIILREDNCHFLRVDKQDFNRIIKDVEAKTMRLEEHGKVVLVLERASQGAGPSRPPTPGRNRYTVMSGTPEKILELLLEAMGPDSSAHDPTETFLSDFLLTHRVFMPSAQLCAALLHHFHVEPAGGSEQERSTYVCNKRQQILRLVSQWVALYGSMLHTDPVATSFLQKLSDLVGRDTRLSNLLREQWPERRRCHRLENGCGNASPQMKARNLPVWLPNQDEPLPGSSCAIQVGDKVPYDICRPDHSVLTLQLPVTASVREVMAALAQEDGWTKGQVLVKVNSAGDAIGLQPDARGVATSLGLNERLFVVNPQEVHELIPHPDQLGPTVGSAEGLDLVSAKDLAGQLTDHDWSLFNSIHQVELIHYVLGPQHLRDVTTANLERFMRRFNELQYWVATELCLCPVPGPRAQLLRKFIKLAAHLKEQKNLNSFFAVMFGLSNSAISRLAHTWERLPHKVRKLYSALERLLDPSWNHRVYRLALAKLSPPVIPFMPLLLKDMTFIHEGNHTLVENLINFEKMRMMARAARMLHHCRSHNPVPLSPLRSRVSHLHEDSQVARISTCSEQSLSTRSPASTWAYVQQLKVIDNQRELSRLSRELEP
Compound,Potency [1],Potency [2],Potency [3],Potency [4],Potency [5],activation [2],"activity change, negative = inhibition [4]",activation [5]
CCCCOc1cccc(C2C(C(=O)c3ccc(C)o3)=C(O)C(=O)N2c2nnc(C)s2)c1 (stereo not given),inactive,inactive,inactive,inactive,inactive,–,–,–
O=[N+]([O-])c1ccc(NS(=O)(=O)c2ccc(Cl)c(Cl)c2)cc1,inactive,inactive,inactive,inactive,inactive,–,–,–
Cn1c(=O)c(C(=O)NNC(=O)c2ccccc2Br)c(O)c2ccccc21,inactive,–,inactive,–,–,"2.84% [at 17.1 µM, percent relative to cAMP agonist control]",-5.21% [at 30.8 µM],8.96% [at 30.8 µM]
COC1=CC(=O)C(C2CC(=O)c3c(O)cc(O)cc3O2)=CC1=O (stereo not given),inactive,–,inactive,–,–,"9.22% [at 17.1 µM, percent relative to cAMP agonist control]",-16% [at 30.8 µM],4.79% [at 30.8 µM]
O=C(/C=C/c1ccco1)NC(=S)Nc1cccc(-c2nc3ccccc3o2)c1,inactive,–,inactive,–,–,"-2.07% [at 17.1 µM, percent relative to cAMP agonist control]",-12.8% [at 30.8 µM],10.2% [at 30.8 µM]
CCC1(c2ccccc2)SCC(c2ccccc2)=NC1=O (stereo not given),inactive,inactive,inactive,inactive,inactive,–,–,–
COc1ccccc1Cc1c(-c2ccco2)nc2cc(C)c(Br)c(C)n12,inactive,–,inactive,–,–,"3.49% [at 17.1 µM, percent relative to cAMP agonist control]",-0.951% [at 30.8 µM],13.6% [at 30.8 µM]
CCOC(=O)C1=C(C)N=c2sc(=Cc3cc(Cl)c(OCC(=O)O)c(Cl)c3)c(=O)n2C1c1cccc(OC)c1 (stereo not given),inactive,inactive,inactive,inactive,inactive,–,–,–
CC(=O)c1c(C)[nH]c(C(=O)OCC(=O)c2ccc3c(c2)NC(=O)CO3)c1C,inactive,inactive,inactive,inactive,inactive,–,–,–
CCc1ccc(C=C2SC(=S)N(CCCC(=O)Nc3ccc(C(=O)O)cc3)C2=O)cc1,inactive,inactive,inactive,inactive,inactive,–,–,–
O=C(O)CN1C(=O)/C(=C\C(Br)=C\c2ccccc2)SC1=S,inactive,–,inactive,–,–,"6.32% [at 17.1 µM, percent relative to cAMP agonist control]",0.657% [at 30.8 µM],8.49% [at 30.8 µM]
CC(C)(C)C(=O)NC(Nc1cccc2cccnc12)C(Cl)(Cl)Cl (stereo not given),inactive,–,inactive,–,–,"7.17% [at 17.1 µM, percent relative to cAMP agonist control]",-6% [at 30.8 µM],21.1% [at 30.8 µM]
O=C(CCC(=O)N1CCSc2ccccc21)NCc1cccc(Br)c1,inactive,–,inactive,–,–,"9.98% [at 17.1 µM, percent relative to cAMP agonist control]",0.997% [at 30.8 µM],10% [at 30.8 µM]
COc1ccc2c(c1)c(=O)oc1c(C)c(OCc3cc(C(=O)O)oc3C)ccc12,inactive,inactive,inactive,inactive,inactive,–,–,–
Oc1ccccc1CNc1ccc(OC(F)(F)F)cc1,inactive,inactive,inactive,inactive,inactive,–,–,–
CC(C)C[C@H]1CNC(=O)C(=O)N1C[C@@H]1CCCN1C[C@H](Cc1ccc(O)cc1)N1C[C@H](Cc2ccccc2)N(CC2CCCCC2)C(=O)C1=O,inactive,inactive,47.8 µM (active),inactive,inactive,–,–,–
O=C(Nc1nc(-c2cc(F)ccc2F)cs1)C1=COCCO1,inactive,inactive,inactive,inactive,inactive,–,–,–
COC(=O)c1ccc2nc(-c3ccc(OC)c(OC)c3)c(Cc3ccccc3)n2c1,inactive,inactive,inactive,inactive,inactive,–,–,–
C=CCN1C(=O)/C(=C/c2ccc(OC(C)=O)c(OCC)c2[N+](=O)[O-])SC1=S,inactive,–,inactive,–,–,"0% [at 17.1 µM, percent relative to cAMP agonist control]",12.5% [at 30.8 µM],52.7% [at 30.8 µM]

Compound,Potency [1],Potency [2],Potency [3],Potency [4],Potency [5],activation [2],"activity change, negative = inhibition [4]",activation [5]
CCOC(=O)c1ccccc1NC(=O)CSc1nc2c(sc(=S)n2CC)c(=O)[nH]1,inactive,–,inactive,–,–,"5.86% [at 17.1 µM, percent relative to cAMP agonist control]",-2.38% [at 30.8 µM],10.2% [at 30.8 µM]
Cc1c(C(=O)N2CCN(c3ncccn3)CC2)oc2c(Cl)cccc12,inactive,inactive,inactive,inactive,inactive,–,–,–
CCN(c1ccc(NC(=O)CCc2nc3sc4c(c3c(=O)[nH]2)CCCC4)cc1)C(C)C,inactive,–,inactive,–,–,"-1.91% [at 17.1 µM, percent relative to cAMP agonist control]",-10.9% [at 30.8 µM],2.05% [at 30.8 µM]
CCN(CC)C(=O)CSc1nnc(-c2cccs2)n1Cc1ccco1,inactive,inactive,inactive,inactive,inactive,–,–,–
CCCCN(C(=O)Cn1ncc(Cl)c(Cl)c1=O)c1c(N)n(CC(C)C)c(=O)[nH]c1=O,inactive,–,inactive,–,–,"3.26% [at 17.1 µM, percent relative to cAMP agonist control]",-8.9% [at 30.8 µM],16.5% [at 30.8 µM]
O=C(N/N=C/c1ccccc1O)c1cccc(C(F)(F)F)c1,inactive,–,inactive,–,–,"5.14% [at 17.1 µM, percent relative to cAMP agonist control]",-7.23% [at 30.8 µM],8.8% [at 30.8 µM]
C[C@@H]1ON(C)[C@H]2C[C@H]3c4[nH]c5ccc(-c6ccc7c(c6)OCO7)cc5c4CCN3C(=O)[C@@H]12,inactive,–,inactive,–,–,"1.59% [at 17.1 µM, percent relative to cAMP agonist control]",-7.04% [at 30.8 µM],32% [at 30.8 µM]
O=C(O)COc1ccc(/C=N/NC(=O)c2ccc(-c3csc(Nc4ccc(Cl)cc4)n3)cc2)cc1,inactive,inactive,inactive,inactive,inactive,–,–,–
Cc1cccc2sc(N(CCCN(C)C)C(=O)CCS(=O)(=O)c3ccccc3)nc12,inactive,inactive,inactive,inactive,inactive,–,–,–
CCc1ccc(-n2c(CCC(=O)O)ccc2-c2cccs2)cc1,inactive,inactive,inactive,inactive,inactive,–,–,–
Cc1ccccc1CN(C)CC(=O)Nc1c(C)cccc1C(C)C,inactive,–,inactive,–,–,"7.02% [at 17.1 µM, percent relative to cAMP agonist control]",-6.66% [at 30.8 µM],-4.69% [at 30.8 µM]
Oc1ccc(NCc2ccc(OCc3ccccc3Cl)cc2)cc1,inactive,inactive,inactive,inactive,56.2 µM (active),–,–,–
COc1cc2c(c(OC)c1OC)-c1c(cc(OC)c(OC)c1OC)C[C@H](C)[C@H](C)C2,inactive,–,inactive,–,–,"7.13% [at 17.1 µM, percent relative to cAMP agonist control]",-11.3% [at 30.8 µM],23.6% [at 30.8 µM]
O=C(/C=C/c1ccc(Br)o1)NCc1ccccc1,inactive,–,inactive,–,–,"-1.62% [at 17.1 µM, percent relative to cAMP agonist control]",13% [at 30.8 µM],21.3% [at 30.8 µM]
CC(C)(C)N1CC(c2nc3ccccc3n2CCOc2ccccc2)CC1=O (stereo not given),inactive,inactive,inactive,inactive,inactive,–,–,–
COc1ccc(C(C)(NC(C)=O)c2nc(-c3cc(F)cc(F)c3)cs2)cc1 (stereo not given),inactive,–,inactive,–,–,"0% [at 17.1 µM, percent relative to cAMP agonist control]",-9.04% [at 30.8 µM],15% [at 30.8 µM]
O=C(CSc1ccc(-c2ccco2)nn1)c1ccc(F)cc1,inactive,inactive,inactive,inactive,inactive,–,–,–
Cc1cc2nc(-c3ccc(SCc4ccccn4)nc3)[nH]c2cc1C,inactive,–,inactive,–,–,"4.1% [at 17.1 µM, percent relative to cAMP agonist control]",1.95% [at 30.8 µM],19.2% [at 30.8 µM]
